The source of these data is PubChem BioAssay AID2685 (National Center for Advancing Translational Sciences (NCATS), 2010).

The campaign covered roughly 320,000 compounds. About 2,100 (0.66%) were called active. Not shown: some 53% with an inconclusive outcome. The call rests on the fitted dose curve; in most records, active means well fitted inhibition curve with a large enough effect in the signal ratio, with a control signal flat (not every such curve was filed as active); inconclusive means small, poorly fitted or top-dose-only effect, or effect the other way, or a change in a side signal; inactive means flat fitted curve, though single readings scatter; the % refers to the signal ratio. Only a selection was taken, and actives are over-represented in it overall.
Potency means the concentration at half of the fitted maximal effect.

This experiment is described as follows: qHTS Assay for Lipid Storage Modulators in Drosophila S3 Cells.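 On cell number change: cells counted by Cell Tracker Red CMTPX staining in the red channel.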 On lipid storage change, negative = inhibition: on the % scale 0 is the no-effect control and ±100 the full control effect. As to conditions: BODIPY lipid droplet fluorescence, 18-24 h, cells fed with added oleic acid; cell number change: measured here: cell count max response; series mostly up to 46.1 µM; lipid storage change, negative = inhibition: at the top concentration. An outline of the steps:
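Drosophila S3 cells loaded with oleic acid (400 uM, as added) and compounds at several concentrations; lipid droplets imaged by 488-nm laser-scanning cytometry, 500–530 nm intensity and object ratio to cell channel. Percent activity normalized to 20 uM Triacsin C.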
(In general: In qHTS, concentration-response curves come from the screen itself.)
Turning to `Cc1cc(C)n(-c2nnc(C)c(=O)[nH]2)n1`, the “lipid storage change, negative = inhibition” value was 4.01% (inactive).

For the molecule `CC(NC(=O)c1ccc(S(=O)(=O)Nc2ccccc2)cc1)c1ccc(S(N)(=O)=O)cc1` (stereo unspecified), the “lipid storage change, negative = inhibition” value was 11.1% (inactive) and the cell number change is 2.41%.

As for `COC(=O)c1cc(OC)c(OC)c(OC)c1N`, the result was inactive and the cell number change was found to be 7.54%.

In the case of `O=C(Nc1ccccc1-c1nc2ccccc2[nH]c1=O)c1cccs1`, the Potency was 9.2 µM (active) and the cell number change worked out at 7.26%.

Regarding `CCN(Cc1ccccc1)C(c1ccncc1)c1nnnn1C(C)(C)C` (stereo unspecified), the “lipid storage change, negative = inhibition” value was 8.87% (inactive) and the cell number change is 1.49%.

With `CCc1nn(CC(=O)NCCCN(CC)c2cccc(C)c2)c(=O)c2cc3occc3n12`, the “lipid storage change, negative = inhibition” value is 8.48% (inactive) and the cell number change was -11.1%.

`Cc1ccc(C(=O)N/N=C/c2ccc(-c3cccc(Cl)c3)o2)cn1`: the “lipid storage change, negative = inhibition” value is -1.13% (inactive) and the cell number change amounted to 8.19%.

For `COc1ccc(-n2ncc(C(=O)NC3CC3)c2C2CCN(C(=O)OC(C)(C)C)CC2)cc1`, the Potency is 9.2 µM (active) and the cell number change is -6.59%.

For the molecule `CC(C)[C@H](NS(=O)(=O)c1ccc(Cl)cc1)C(=O)OCC(=O)c1c(N)n(C)c(=O)n(C)c1=O`, the Potency was 29.1 µM (active) and the cell number change was -5.89%.

`O=C(Nc1ccc(F)cc1)N1CCOCC1`: the Potency was 20.6 µM (active) and the cell number change is -6.86%.

For the molecule `CN(C)CCN(Cc1ccccc1)S(=O)(=O)c1ccc(-c2ccc(=O)[nH]n2)s1`, the outcome was inactive.

Take `O=C(COc1ccccc1)Nc1nc(-c2ccc(S(=O)(=O)N3CCOCC3)cc2)cs1`: the “lipid storage change, negative = inhibition” value is 24.2% (inactive) and the cell number change was -17.5%.

Turning to `COC(=O)c1ccc(Cl)c(NC(=O)CN2CCOCC2)c1`, the “lipid storage change, negative = inhibition” value was -3.77% (inactive) and the cell number change turned out to be -12.2%.

For `Cn1c(=O)c2c(nc(NCc3ccco3)n2CC(O)CO)n(C)c1=O` (stereo unspecified), the “lipid storage change, negative = inhibition” value was -6.18% (inactive) and the cell number change is 9.76%.

As to `CC(C)(C)OC(=O)N1CCC[C@H]1c1nnc(SCc2ccccc2)o1`, the call was inactive and the cell number change was 10.4%.

Turning to `Cc1ccc(C(=O)Nc2ccc(C(F)(F)F)n(C)c2=O)cc1`, the “lipid storage change, negative = inhibition” value is 9.63% (inactive) and the cell number change turned out to be 11.7%.

With `COc1ccc(CNC(=O)C2CCCN(c3ncnc4c3nc3n4CCCCC3)C2)cc1` (stereo unspecified), the “lipid storage change, negative = inhibition” value is 2.83% (inactive) and the cell number change worked out at 3.46%.

Regarding `CCO[C@H]1OC(C(=O)N2CCCCCCC2)=C[C@@H](c2ccccc2)[C@@H]1CCCO`, the “lipid storage change, negative = inhibition” value is -17.1% (inactive) and the cell number change was -2.78%.

For `CC(Cl)C(=O)c1ccc2c(c1)CCN2C(=O)C1CC1` (stereo unspecified), the “lipid storage change, negative = inhibition” value is 4.02% (inactive) and the cell number change is -1.68%.

For the molecule `Cc1cccc2cc3c(NC(=O)C(C)(C)C)nn(CC(C)C)c3nc12`, the “lipid storage change, negative = inhibition” value is -8.08% (inactive) and the cell number change was found to be -9.6%.

Consider `CCCCC(O)(CCCC)C(=O)NN(C(=O)OCC)c1ccccc1`, for which the “lipid storage change, negative = inhibition” value is -7.04% (inactive) and the cell number change was determined as 11.1%.

As to `O=C(NCCCc1ccccc1)C1CC(=O)N(c2ccc3c(c2)OCCO3)C1` (stereo unspecified), the “lipid storage change, negative = inhibition” value was 9.93% (inactive) and the cell number change was 12.6%.

With `COc1ccccc1CCC(=O)OC(C)C(=O)Nc1c(C)n(C)n(-c2ccccc2)c1=O` (stereo unspecified), the “lipid storage change, negative = inhibition” value was -5.33% (inactive).

With `COc1cccc(NC(=O)CCNC(=O)c2ccccc2Cl)c1`, the “lipid storage change, negative = inhibition” value is -15.6% (inactive) and the cell number change worked out at -13.1%.

On to `Cc1noc(C)c1CSc1nnc(-c2ccccc2)o1`, for which the “lipid storage change, negative = inhibition” value was 13.2% (inactive) and the cell number change was 4.76%.

Take `COc1ccccc1CN1CC(C(=O)NC2CCOCC2)CCC1=O` (stereo unspecified): the “lipid storage change, negative = inhibition” value is -8.12% (inactive) and the cell number change turned out to be 0.697%.

Regarding `COc1cc(NC(=O)c2ccc(Br)cc2)c(OC)cc1NC(=O)c1ccccc1`, the Potency was 18.4 µM (active) and the cell number change was -19.9%.

Turning to `Cn1cc(C=O)c2cc(F)ccc21`, the “lipid storage change, negative = inhibition” value is 0.791% (inactive).

For `CC(C)NC(=O)C(OC(=O)c1ccccc1)C(OC(=O)c1ccccc1)C(=O)O` (stereo unspecified), the “lipid storage change, negative = inhibition” value was 7.13% (inactive) and the cell number change was 7.86%.

On to `O=S(=O)(CCc1nc2ccccc2s1)c1ccc(Cl)cc1`, for which the molecule was classed as inactive and the cell number change stood at 17.6%.

In the case of `CCOc1cccc(CNCCO)c1OCc1ccc(Cl)cc1`, the “lipid storage change, negative = inhibition” value was 10.9% (inactive) and the cell number change was -0.0822%.

On to `COc1ccc(C2=NCCn3nc4cc(OC)ccc4c32)cc1`, for which the “lipid storage change, negative = inhibition” value is 3.18% (inactive) and the cell number change was -20.7%.

For the molecule `COc1ccc2c(c1)CCC(C)N2C(=O)C(=O)c1c[nH]c2ccccc12` (stereo unspecified), the “lipid storage change, negative = inhibition” value was 13.6% (inactive).

In the case of `COc1ccc(CNC2c3ccccc3-c3ccccc32)cc1OC`, the Potency was 3.66 µM (active) and the cell number change was 14.9%.

In the case of `CC12C(=O)N(NC(=O)c3ccncc3)C(=O)C1C1C=CC2C1` (stereo unspecified), the “lipid storage change, negative = inhibition” value was 9.21% (inactive) and the cell number change is 6.42%.

As for `Cc1cc2cc(CN(Cc3cccs3)S(=O)(=O)c3ccc4c(c3)OCCO4)c(=O)[nH]c2cc1C`, the “lipid storage change, negative = inhibition” value was 19.7% (inactive) and the cell number change is 5.28%.

In the case of `Cc1cc(C(=O)COC(=O)/C=C/c2cccc(Br)c2)c(C)n1C`, the call was inactive.

Consider `O=C(NCCOc1nc(N2CCOCC2)nc(N2CCOCC2)n1)Nc1ccccc1`, for which the “lipid storage change, negative = inhibition” value was 6.9% (inactive) and the cell number change was -14.8%.

Take `Cc1[nH]c2ccccc2c1C(=O)C(=O)N1CCN(C(=O)c2ccco2)CC1`: the result was inactive and the cell number change is 27%.

Consider `Cc1cc(C)c(OCC(=O)Nc2ccc(S(=O)(=O)N3CCOCC3)cc2)c(C)c1`, for which the Potency is 2.31 µM (active) and the cell number change was 10.8%.

As for `CCOC(=O)C1=C(C)NC(=O)NC1c1cccc(O)c1` (stereo unspecified), the Potency is 20.6 µM (active) and the cell number change is 0.128%.

On to `Cc1ccccc1NC(=O)c1ccccn1`, for which the “lipid storage change, negative = inhibition” value is 2.23% (inactive).

For the molecule `Cc1nc2ccccc2c(N)c1C(=O)/C=C/c1ccccc1`, the Potency was 14.6 µM (active) and the cell number change is -20.1%.

Consider `C/C(N)=C(/C#N)C(=O)COC(=O)c1ccc(NC(N)=O)cc1`, for which the “lipid storage change, negative = inhibition” value is 7.52% (inactive) and the cell number change came to 13.4%.
